Assay results taken from PubChem BioAssay (EPA / NIEHS).
Results filed as inconclusive are left out. Some compounds were tested as several samples or in several runs, with calls that do not always agree. Active and inactive are the calls of the source. The calls were made as follows: active = hit-call score of the fitted dose curve at least 0.9, where 1 is the maximum; inconclusive = response in the unintended direction; inactive = score below 0.9.

target: human Fibroblast Growth Factor Receptor 1 (FGFR1), FGFR1 (gene 2260) (UniProt P11362); assay: NVS_ENZ_hFGFR1: NovaScreen (NVS) Enzymatic Assay for human Fibroblast Growth Factor Receptor 1 (FGFR1) (AID 2283159)
Sequence (P11362 whole entry, looked up): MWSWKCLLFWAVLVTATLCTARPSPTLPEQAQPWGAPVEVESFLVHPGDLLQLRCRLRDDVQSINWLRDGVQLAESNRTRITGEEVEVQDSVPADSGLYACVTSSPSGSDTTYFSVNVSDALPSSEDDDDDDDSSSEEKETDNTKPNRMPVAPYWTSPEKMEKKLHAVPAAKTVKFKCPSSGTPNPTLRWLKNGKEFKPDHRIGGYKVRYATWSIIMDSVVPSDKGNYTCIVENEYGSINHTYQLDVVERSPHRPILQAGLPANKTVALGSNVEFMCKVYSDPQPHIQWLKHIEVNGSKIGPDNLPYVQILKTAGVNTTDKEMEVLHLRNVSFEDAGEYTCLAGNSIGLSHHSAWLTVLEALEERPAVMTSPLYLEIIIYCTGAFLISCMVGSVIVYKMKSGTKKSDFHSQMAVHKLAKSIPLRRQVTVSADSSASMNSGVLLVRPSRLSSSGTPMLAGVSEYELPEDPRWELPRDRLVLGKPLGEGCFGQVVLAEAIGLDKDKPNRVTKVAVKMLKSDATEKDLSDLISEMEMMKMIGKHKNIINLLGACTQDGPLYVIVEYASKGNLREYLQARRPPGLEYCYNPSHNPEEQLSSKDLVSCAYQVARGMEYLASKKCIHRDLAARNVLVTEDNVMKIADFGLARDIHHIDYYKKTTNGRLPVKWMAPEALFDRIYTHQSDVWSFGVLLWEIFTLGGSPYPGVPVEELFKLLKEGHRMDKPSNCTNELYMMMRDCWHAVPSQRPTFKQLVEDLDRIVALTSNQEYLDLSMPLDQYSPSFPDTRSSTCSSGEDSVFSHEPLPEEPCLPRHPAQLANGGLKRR
How it was run: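 Cell-free recombinant kinase with fluorescent substrate, product separated by electrophoretic mobility shift; read 1 hour after dosing, loss of signal relative to DMSO. Initial screen in duplicate at 25 uM, actives followed in concentration series.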

SMILES	outcome
CCOC(=O)c1ccc(O)cc1	inactive
Cc1cc(C)c(O)c(C)c1	inactive
CC(C)=CCC/C(C)=C\CO	inactive
O=C(O)c1ccccc1	inactive
OCCC(F)(F)C(F)(F)C(F)(F)C(F)(F)C(F)(F)C(F)(F)F	inactive

target: human Mitogen-Activated Protein Kinase 1 (MAPK 1), MAPK1 (gene 5594) (UniProt P28482); assay: NVS_ENZ_hMAPK1: NovaScreen (NVS) Enzymatic Assay for human Mitogen-Activated Protein Kinase 1 (MAPK 1) (AID 2283175)
Sequence (P28482 whole entry, looked up): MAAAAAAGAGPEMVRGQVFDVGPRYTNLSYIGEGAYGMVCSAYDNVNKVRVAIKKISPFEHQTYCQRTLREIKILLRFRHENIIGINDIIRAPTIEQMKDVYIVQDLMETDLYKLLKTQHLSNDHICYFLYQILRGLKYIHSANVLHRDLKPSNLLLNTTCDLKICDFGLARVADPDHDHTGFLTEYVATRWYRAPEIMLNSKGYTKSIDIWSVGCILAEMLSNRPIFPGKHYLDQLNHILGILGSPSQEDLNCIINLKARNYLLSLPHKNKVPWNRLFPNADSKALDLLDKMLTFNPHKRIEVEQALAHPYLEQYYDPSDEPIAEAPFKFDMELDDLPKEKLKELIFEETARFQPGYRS
How it was run: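 Cell-free recombinant human MAPK1 enzymatic assay, fluorescence/electrophoretic mobility shift read at 1 h; loss of signal vs DMSO. Primary screen in duplicate at 25 uM; actives (e.g. ≥30% inhibition) run as concentration-response up to 50 uM.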

SMILES	outcome
CCCc1cc(=O)[nH]c(=S)[nH]1	inactive
Nc1ccn([C@@H]2O[C@H](CO)[C@@H](O)[C@@H]2O)c(=O)n1	inactive
CCCOc1ccc(S(=O)(=O)N2CCN(CC)CC2)cc1-c1nc2c(CC)n(Cc3ccccn3)nc2c(=O)[nH]1	inactive

target: human MET Proto-Oncogene, Receptor Tyrosine Kinase (MET), MET (gene 4233) (UniProt P08581); assay: NVS_ENZ_hMet: NovaScreen (NVS) Enzymatic Assay for human MET Proto-Oncogene, Receptor Tyrosine Kinase (MET) (AID 2283180)
Sequence (P08581 whole entry, looked up): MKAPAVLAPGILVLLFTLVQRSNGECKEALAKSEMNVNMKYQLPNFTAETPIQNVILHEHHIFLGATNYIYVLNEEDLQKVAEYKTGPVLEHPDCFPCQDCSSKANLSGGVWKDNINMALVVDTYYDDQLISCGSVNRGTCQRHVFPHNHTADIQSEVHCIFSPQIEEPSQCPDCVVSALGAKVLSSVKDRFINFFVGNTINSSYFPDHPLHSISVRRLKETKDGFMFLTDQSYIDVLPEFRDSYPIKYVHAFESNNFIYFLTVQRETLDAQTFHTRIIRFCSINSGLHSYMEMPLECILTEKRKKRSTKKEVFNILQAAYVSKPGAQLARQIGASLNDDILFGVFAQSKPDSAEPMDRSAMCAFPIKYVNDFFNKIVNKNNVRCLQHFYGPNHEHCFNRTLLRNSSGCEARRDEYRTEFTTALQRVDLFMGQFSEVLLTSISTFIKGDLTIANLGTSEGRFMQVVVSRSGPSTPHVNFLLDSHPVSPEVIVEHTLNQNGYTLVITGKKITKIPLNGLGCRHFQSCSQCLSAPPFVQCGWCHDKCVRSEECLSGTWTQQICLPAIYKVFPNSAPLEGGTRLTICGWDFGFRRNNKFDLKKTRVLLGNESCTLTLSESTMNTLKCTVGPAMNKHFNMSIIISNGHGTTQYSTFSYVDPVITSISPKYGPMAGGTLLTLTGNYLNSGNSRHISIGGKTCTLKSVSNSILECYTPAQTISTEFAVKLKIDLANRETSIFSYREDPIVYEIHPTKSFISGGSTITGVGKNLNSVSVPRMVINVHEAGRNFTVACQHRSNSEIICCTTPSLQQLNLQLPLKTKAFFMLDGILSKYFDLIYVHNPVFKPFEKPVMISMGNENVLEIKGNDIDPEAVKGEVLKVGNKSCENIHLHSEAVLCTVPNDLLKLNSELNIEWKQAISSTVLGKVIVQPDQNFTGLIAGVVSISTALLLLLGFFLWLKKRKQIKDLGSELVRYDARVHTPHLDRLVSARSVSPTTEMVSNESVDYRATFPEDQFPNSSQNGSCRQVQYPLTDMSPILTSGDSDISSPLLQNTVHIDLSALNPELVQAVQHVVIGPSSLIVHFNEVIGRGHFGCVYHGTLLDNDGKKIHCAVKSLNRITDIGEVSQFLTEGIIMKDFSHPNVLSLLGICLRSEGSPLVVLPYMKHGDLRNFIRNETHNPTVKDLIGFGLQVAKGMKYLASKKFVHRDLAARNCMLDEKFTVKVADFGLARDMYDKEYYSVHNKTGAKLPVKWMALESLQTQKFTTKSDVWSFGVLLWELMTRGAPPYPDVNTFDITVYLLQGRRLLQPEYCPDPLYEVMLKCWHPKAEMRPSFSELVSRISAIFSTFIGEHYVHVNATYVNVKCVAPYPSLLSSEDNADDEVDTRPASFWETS
How it was run: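 Cell-free MET kinase assay using recombinant protein and fluorescent substrate, with mobility-shift separation; read 1 h after dosing. Primary duplicate at 25 uM; actives in singleton concentration-response to 50 uM maximum. Signal loss versus DMSO.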

SMILES	AC50	outcome
CCCCCCCCCCCCCCOS(=O)(=O)O	18.5 µM (active)	
OCC(CO)n1cnc(-c2ccc(F)cc2)c1-c1ccnc(Oc2ccccc2)n1		inactive
CC(=O)Oc1ccccc1C(=O)O		inactive
CCCOC(=O)c1cc(O)c(O)c(O)c1		inactive
CCCCc1ccc2c(n1)[C@@H](c1ccc(OC)cc1C[C@H](C)C(=O)O)[C@H](C(=O)O)[C@H]2c1ccc2c(c1)OCO2		inactive
CC(O)CO (centres undefined)		inactive
CC(C)=CCC/C(C)=C/CO		inactive
Nc1ccccc1N	32.2 µM (active)	

target: human Matrix Metalloproteinase-1 (MMP1), MMP1 (gene 4312) (UniProt P03956); assay: NVS_ENZ_hMMP1: NovaScreen (NVS) Enzymatic Assay for human Matrix Metalloproteinase-1 (MMP1) (AID 2283181)
How it was run: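 Human MMP1 enzyme activity measured by fluorescence 1 h after dosing, cell-free, with a specific substrate. Screened in duplicate at 25 uM; hits (e.g. 30% inhibition) run in concentration-response up to 50 uM; loss of signal versus DMSO.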

SMILES	outcome	AC50
CCCCCCCCCCCCCCOS(=O)(=O)O	inactive	
c1ccc2n[nH]nc2c1	inactive	
Cc1ccc(S(=O)(=O)NC(=O)NN2CCCCCC2)cc1		6.9 µM (active)
CC(=O)Oc1ccccc1C(=O)O	inactive	
O=C(O)c1cccc(C(=O)O)c1		13 µM (active)
CCc1cc(C2=C(C(=O)O)N(c3ccccc3C(F)(F)F)S(=O)(=O)c3ccccc32)cc2c1OCO2		12.3 µM (active)
Cc1cc(=O)[nH]c(=S)[nH]1	inactive	
CCCCOC(=O)CC(CC(=O)OCCCC)(OC(C)=O)C(=O)OCCCC	inactive	
O=P(OC(CCl)CCl)(OC(CCl)CCl)OC(CCl)CCl	inactive	
CCCOC(=O)c1cc(O)c(O)c(O)c1		16.1 µM (active)
CCc1nn(C2CCCCC2)c2cc(C3(C#N)CCC(C(=O)O)CC3)ccc12 (centres undefined)		12.1 µM (active)
CC(=O)S[C@H](C(=O)N[C@H]1Cc2ccccc2[C@H]2CCC[C@@H](C(=O)O)N2C1=O)C(C)C	inactive	
CCN(Cc1cccc(S(=O)(=O)O)c1)c1ccc(C(=C2C=CC(=[N+](CC)Cc3cccc(S(=O)(=O)O)c3)C=C2)c2ccccc2S(=O)(=O)[O-])cc1	inactive	
CC(=O)OC1CC(C)OC(C)O1 (centres undefined)	inactive	
Cn1cnc2c1c(=O)[nH]c(=O)n2C	inactive	
CC(=O)NC1(c2cccc(F)c2)CCN(CC[C@@]2(c3ccc(Cl)c(Cl)c3)CN(c3ccccc3)C(=O)CO2)CC1	inactive	
CCCCc1nc2cccnc2n1Cc1ccc(-c2ccccc2-c2nnn[nH]2)cc1		2.25 µM (active)
CO[C@@H]1COCC[C@@H]1N[C@@H]1CC[C@@](C(=O)N2CCc3ncc(C(F)(F)F)cc3C2)(C(C)C)C1	inactive	
CC(C)c1cccc(C(C)C)c1NC(=O)NS(=O)(=O)c1cc(C(C)(C)O)co1		37.1 µM (active)
CCCCCCCCCC	inactive	
c1ccc(C(O[C@@H]2CCCN(CCc3ccc4c(c3)OCO4)C2)c2ccccc2)cc1		8.81 µM (active)
CCC(C)c1ccccc1O (centres undefined)		11.9 µM (active)
Nc1ccc(C(=O)O)cc1	inactive	
COC(=O)c1ccccc1O	inactive	
CC(C)(O)c1coc(S(=O)(=O)NC(=O)Nc2c3c(cc4c2CCC4)CCC3)c1	inactive	
CCCCC(CC)COC(=O)CC(C(=O)OCC(CC)CCCC)S(=O)(=O)O (centres undefined)	inactive	
Clc1cc(Cl)c(Cl)cc1Cl	inactive	

target: human Protein Tyrosine Phosphatase Receptor Type C (PTPRC), PTPRC (gene 5788) (UniProt P08575); assay: NVS_ENZ_hPTPRC: NovaScreen (NVS) Enzymatic Assay for human Protein Tyrosine Phosphatase Receptor Type C (PTPRC) (AID 2283212)
Sequence (P08575 whole entry, looked up): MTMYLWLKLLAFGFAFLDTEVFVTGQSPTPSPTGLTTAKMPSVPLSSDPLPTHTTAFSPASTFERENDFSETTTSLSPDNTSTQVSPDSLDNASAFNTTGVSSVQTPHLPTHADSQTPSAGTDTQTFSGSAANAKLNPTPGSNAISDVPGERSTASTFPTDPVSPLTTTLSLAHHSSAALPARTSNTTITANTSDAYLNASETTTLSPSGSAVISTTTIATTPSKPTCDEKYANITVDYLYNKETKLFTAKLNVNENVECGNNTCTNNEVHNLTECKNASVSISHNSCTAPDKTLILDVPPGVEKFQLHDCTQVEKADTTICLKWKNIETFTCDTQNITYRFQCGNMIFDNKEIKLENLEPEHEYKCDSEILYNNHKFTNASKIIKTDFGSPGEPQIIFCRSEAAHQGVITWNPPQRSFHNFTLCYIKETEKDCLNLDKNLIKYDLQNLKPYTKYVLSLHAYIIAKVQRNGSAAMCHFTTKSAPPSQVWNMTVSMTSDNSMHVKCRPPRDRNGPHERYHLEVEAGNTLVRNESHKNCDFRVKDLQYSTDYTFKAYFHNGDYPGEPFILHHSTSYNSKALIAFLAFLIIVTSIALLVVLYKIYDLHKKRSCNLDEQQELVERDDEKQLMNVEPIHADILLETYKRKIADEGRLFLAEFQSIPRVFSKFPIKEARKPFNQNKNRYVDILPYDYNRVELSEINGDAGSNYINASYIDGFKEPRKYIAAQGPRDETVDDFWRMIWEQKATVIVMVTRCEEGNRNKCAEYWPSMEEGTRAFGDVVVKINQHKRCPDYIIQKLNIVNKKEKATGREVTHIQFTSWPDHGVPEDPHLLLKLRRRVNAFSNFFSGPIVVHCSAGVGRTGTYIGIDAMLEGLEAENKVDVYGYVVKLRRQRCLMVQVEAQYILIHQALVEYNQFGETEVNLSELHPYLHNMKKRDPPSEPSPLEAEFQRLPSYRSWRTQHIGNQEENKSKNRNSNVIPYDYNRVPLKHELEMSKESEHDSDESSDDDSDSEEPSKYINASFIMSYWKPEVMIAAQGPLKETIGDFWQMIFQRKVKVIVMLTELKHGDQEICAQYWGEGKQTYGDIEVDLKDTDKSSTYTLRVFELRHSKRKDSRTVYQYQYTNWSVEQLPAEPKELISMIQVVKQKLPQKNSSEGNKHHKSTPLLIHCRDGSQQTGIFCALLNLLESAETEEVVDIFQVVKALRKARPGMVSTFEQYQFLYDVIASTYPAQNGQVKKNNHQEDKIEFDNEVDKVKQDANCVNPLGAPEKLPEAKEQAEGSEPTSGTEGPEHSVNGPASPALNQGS
How it was run: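 Yeast-extracted human PTPRC used in a cell-free colorimetric enzyme activity read-out, 1 h after dosing. Primary screen in duplicate at 25 uM; actives rerun in concentration-response up to 50 uM, DMSO as baseline.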

SMILES	AC50	outcome
CCCCCCCCCCCCCCOS(=O)(=O)O	24.2 µM (active)	
CCCCc1nc2cccnc2n1Cc1ccc(-c2ccccc2-c2nnn[nH]2)cc1		inactive
Nc1ccccc1N	7.6 µM (active)	
CCCCC(CC)COC(=O)CC(C(=O)OCC(CC)CCCC)S(=O)(=O)O (centres undefined)	25 µM (active)	

target: rat Acetylcholinesterase (AChE), Ache (gene 83817) (UniProt P37136); assay: NVS_ENZ_rAChE: NovaScreen (NVS) Enzymatic Assay for rat Acetylcholinesterase (AChE) (AID 2283233)
Sequence (P37136 whole entry, looked up): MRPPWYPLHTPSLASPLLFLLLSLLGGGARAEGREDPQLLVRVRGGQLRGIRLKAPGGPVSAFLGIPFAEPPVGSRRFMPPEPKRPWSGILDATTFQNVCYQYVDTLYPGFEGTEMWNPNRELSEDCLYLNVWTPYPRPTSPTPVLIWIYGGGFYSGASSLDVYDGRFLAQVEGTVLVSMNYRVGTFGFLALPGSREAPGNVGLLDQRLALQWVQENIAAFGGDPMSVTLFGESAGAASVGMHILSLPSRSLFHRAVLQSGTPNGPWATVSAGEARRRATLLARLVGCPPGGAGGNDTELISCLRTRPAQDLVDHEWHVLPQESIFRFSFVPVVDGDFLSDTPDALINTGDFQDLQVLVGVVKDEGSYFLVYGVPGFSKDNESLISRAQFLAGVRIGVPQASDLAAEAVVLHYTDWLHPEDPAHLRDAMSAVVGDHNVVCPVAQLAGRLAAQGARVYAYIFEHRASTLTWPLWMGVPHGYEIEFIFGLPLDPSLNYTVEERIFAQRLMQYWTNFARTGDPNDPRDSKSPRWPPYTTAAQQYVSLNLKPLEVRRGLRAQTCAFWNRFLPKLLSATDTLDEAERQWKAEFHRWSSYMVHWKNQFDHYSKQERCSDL
How it was run: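 Rat brain membrane acetylcholinesterase activity measured colorimetrically 0.33 h after compound addition, loss of signal relative to DMSO. Primary screen in duplicate at 25 uM; actives re-run as concentration-response with 50 uM top concentration.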

SMILES	outcome
Cn1cnc2c1c(=O)[nH]c(=O)n2C	inactive
CC(C)=CCC/C(C)=C\CO	inactive
CCCCCCCCCC	inactive

target: rat Monoamine Oxidase, MAO-B, Central (MAOBC), Maob (gene 25750) (UniProt P19643); assay: NVS_ENZ_rMAOBC: NovaScreen (NVS) Enzymatic Assay for rat Monoamine Oxidase, MAO-B, Central (MAOBC) (AID 2283238)
Sequence (P19643 whole entry, looked up): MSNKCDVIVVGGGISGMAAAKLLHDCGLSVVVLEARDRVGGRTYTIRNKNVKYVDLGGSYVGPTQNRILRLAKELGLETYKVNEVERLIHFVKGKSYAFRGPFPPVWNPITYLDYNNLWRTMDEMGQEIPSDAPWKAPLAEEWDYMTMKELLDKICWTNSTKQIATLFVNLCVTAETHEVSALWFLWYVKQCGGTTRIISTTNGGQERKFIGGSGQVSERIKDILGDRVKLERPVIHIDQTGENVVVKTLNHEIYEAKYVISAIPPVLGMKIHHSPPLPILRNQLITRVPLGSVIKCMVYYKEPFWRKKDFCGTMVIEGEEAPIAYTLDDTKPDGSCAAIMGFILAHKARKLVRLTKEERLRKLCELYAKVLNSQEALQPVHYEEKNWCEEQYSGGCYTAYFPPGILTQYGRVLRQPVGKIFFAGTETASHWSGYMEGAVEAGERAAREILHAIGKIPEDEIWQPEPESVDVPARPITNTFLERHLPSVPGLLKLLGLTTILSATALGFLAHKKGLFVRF
How it was run: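 Rat brain tissue extract served as the cell-free MAO-B source; enzyme activity was read by scintillation counting 1.17 hours after compound addition. Loss of signal versus DMSO baseline was fitted; primary single-concentration screen at 25 uM, follow-up concentration-response up to 50 uM.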

SMILES	AC50	outcome
c1ccc2n[nH]nc2c1	25 µM (active)	inactive
CCOC(=O)c1ccc(O)cc1		inactive
CCCOC(=O)c1cc(O)c(O)c(O)c1		inactive
O=C(O)c1ccccc1		inactive
c1ccc(C(O[C@@H]2CCCN(CCc3ccc4c(c3)OCO4)C2)c2ccccc2)cc1	14.9 µM (active)	

tested on: rat Monoamine Oxidase, MAO-A, Central (MAOAC), gene 29253; assay: NVS_ENZ_rMAOAC: NovaScreen (NVS) Enzymatic Assay for rat Monoamine Oxidase, MAO-A, Central (MAOAC) (AID 2283243);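 also: potency refers to inhibition seen as signal drop below DMSO baseline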
How it was run: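 Inhibition of rat brain-derived MAO-A was read by scintillation counting after 1.5 h exposure. Compounds screened first at 25 uM in duplicate, then in dose series if active.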

SMILES	outcome	AC50
Cc1cc(C)c(O)c(C)c1	inactive	
CCCCCCCCCC	inactive	
c1ccc(C(O[C@@H]2CCCN(CCc3ccc4c(c3)OCO4)C2)c2ccccc2)cc1		20.5 µM (active)
